According to paper PMC7826789 (International Journal of Molecular Sciences, 2021):

SMILES: CCCS(=O)(=O)Nc1ccc(F)c(-n2cc(-c3cncc(OC)c3)nn2)c1F [BI00865461]
- Kinases covered (ZAK): ZAK

SMILES: CNS(=O)(=O)c1ccc(N(C)C)c(Nc2ncnc3cc(OC)c(OC)cc23)c1 [GSK114]
- Kinases covered (ZAK): ZAK

SMILES: NC(=O)c1cccnc1COc1cc(-c2ccc(N3CCOCC3)nc2)cc2ncccc12 [BI01125081]
- Kinases covered (ZAP70): ZAP70

SMILES: O=C1Nc2ccc(I)cc2C1=Cc1cc(Br)c(O)c(Br)c1 [GW305074X]
- Kinases covered (cRAF): cRAF

SMILES: CCn1c(-c2nonc2N)nc2cncc(CNC3CCNCC3)c21 [SB-747651A]
- Kinases covered (p70S6K): p70S6K
